mHtt clearance: mutant huntingtin protein clearance. HeLa Exon1htt(103Q)mCFP, aggregate imaging; zero = plate's median compound well. inhibition, % at 1.5 µM. actives 0.42% (n = 47,000);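 active = inhibition of aggregate fluorescence above about 70%, also judged a hit by eye on the cell image, limit read from the data, passing the limit was not always enough; inconclusive = no rule stated for this call; inactive = not judged a hit on image review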;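 note: cells exposed to compound for three days before fixation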
M1 agonist: agonists of M1 muscarinic receptor; actives 3% (n = 64,000); B-score at 10 µM; CHO-M1 cells, Fluo-4 calcium fluorescence, agonist mode; active compounds read high;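 active = fluorescence rise, raw or as B-score row- and column-corrected plate score, outside the 99.7% band of its plate's samples, either direction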
WNV NS2B-NS3 inh: blocks West Nile virus NS2B-NS3 protease activity; P06935; WNV NS2B-NS3 protease, fluorogenic substrate Ex360/Em465; active compounds read low; z-score (concentration not given with the values); actives 0.18% (n = 65,000); AID 577; in the data active = z-score below about -3
D1 allo mod: allosterically modulates the human D1 dopamine receptor | P21728 | B-score at 10 µM | HEK293 D1, CRE-luciferase, dopamine EC30 potentiation; actives deviate in either direction | actives 5.9% (n = 58,000);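 active = luminescence count or its row- and column-corrected plate score outside the 99.7% band of the plate's sample wells, on either side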
Target sequence (P21728 whole entry, looked up): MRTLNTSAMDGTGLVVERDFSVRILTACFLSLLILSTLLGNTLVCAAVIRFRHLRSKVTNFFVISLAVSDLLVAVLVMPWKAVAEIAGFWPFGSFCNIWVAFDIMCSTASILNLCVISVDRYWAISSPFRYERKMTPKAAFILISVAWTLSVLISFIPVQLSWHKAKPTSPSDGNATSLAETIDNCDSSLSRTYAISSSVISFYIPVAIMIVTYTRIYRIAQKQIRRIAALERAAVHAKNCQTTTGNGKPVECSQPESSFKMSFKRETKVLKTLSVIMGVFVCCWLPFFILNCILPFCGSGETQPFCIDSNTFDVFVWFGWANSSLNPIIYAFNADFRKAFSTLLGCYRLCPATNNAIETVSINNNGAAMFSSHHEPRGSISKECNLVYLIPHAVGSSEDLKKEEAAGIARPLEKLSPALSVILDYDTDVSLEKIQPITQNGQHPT
M1 antag: blocks the rat M1 muscarinic receptor response to acetylcholine; P08482; CHO-M1 cells, Fluo-4 calcium, ACh EC80 antagonist mode; active compounds read low; B-score at 10 µM; actives 3.4% (n = 64,000); AID 628;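 active = calcium fluorescence response, raw or row-and-column corrected B-score, differing from the plate sample mean either way at a set confidence level, mostly lower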
M1 agonist conf: confirmation of rat M1 muscarinic receptor agonists. shares compounds with M1 agonist. AID 1488. fluorescence change (max-min) at 10 µM. actives 19% (n = 1,700). CHO-M1 cells, Fluo-4 calcium fluorescence, agonist mode; actives lie on both sides;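 active = fluorescence change differs from the solvent-only DMSO control mean at a set confidence level in both duplicate runs; inconclusive = differs from solvent-only control mean in just one of two runs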;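 note: an EC20 dose of acetylcholine follows compound addition during the same imaging run; raw fluorescence intensity difference in instrument units with no normalization to controls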
M4 agonist ctr: rat M4 muscarinic agonism, M1 counter-screen; AID 1741; shares compounds with M1 agonist; fluorescence change (max-min) at 10 µM; CHO M4/Gqi5 cells, Fluo-4 calcium fluorescence, agonist mode; actives lie on both sides; actives 9% (n = 1,700);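 active = fluorescence change differing from the plate's solvent-only control wells at 99.7% confidence in both duplicates, whether higher or lower; inconclusive = differs from solvent controls in only one of two duplicates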
* = called active by the depositor. A selection: hits, their analogues and other compounds. The true share with any hit is near 8.9%.

OC(COc1ccc(Br)cc1)CN1CCOCC1 (stereo not given) was read as M1 agonist -1.09, WNV NS2B-NS3 inh -0.18, D1 allo mod -0.0212 and M1 antag 0.428.
`CCOCCCNC(=O)C(c1ccccc1)N(Cc1ccc2c(c1)OCO2)C(=O)CNC(C)=O` (stereo not given) gave M1 agonist 0.549, WNV NS2B-NS3 inh 1.78, D1 allo mod -1.34 and M1 antag -0.306.
N#Cc1nc(COc2ccccc2)oc1N1CCN(c2cccc(Cl)c2)CC1 was read as mHtt clearance 14.4, M1 agonist 4.11*, WNV NS2B-NS3 inh 0.93, D1 allo mod 0.479, M1 antag -0.00794, M1 agonist conf 122* and M4 agonist ctr inconclusive.
`COCCNC(=O)C(=O)Nc1ccc(Br)cc1` gave mHtt clearance -50.4.
`COc1ccc(NC(=O)N(Cc2cc3cc(OC)ccc3[nH]c2=O)CC2CCCO2)cc1` (stereo not given) gave M1 agonist 3.97*, WNV NS2B-NS3 inh -0.63, D1 allo mod -0.942, M1 antag -0.443, M1 agonist conf inconclusive and M4 agonist ctr -73.9*.
`Cc1ccc(C)c(N2CCN(C(=O)c3ccc(CS(=O)(=O)c4ccccc4C)o3)CC2)c1` gave mHtt clearance -32.4, M1 agonist 2.82*, WNV NS2B-NS3 inh 0.41, D1 allo mod -0.385, M1 antag -1.15, M1 agonist conf -18.7 and M4 agonist ctr -28.1.
`O=C(Cc1nc2ccccc2s1)c1ccc(O)cc1O` gave mHtt clearance 13.1, M1 agonist -1.8*, WNV NS2B-NS3 inh -0.87, D1 allo mod -2.87, M1 antag 0.242, M1 agonist conf 4.5 and M4 agonist ctr 4.13.
`CCOC(=O)c1ccc(S(=O)(=O)Nc2ccccc2-c2nnn(CC)n2)cc1` gave M1 agonist 3.83*, WNV NS2B-NS3 inh 0.67, D1 allo mod 0.0422, M1 antag -3.02*, M1 agonist conf inconclusive and M4 agonist ctr inconclusive.
`O=C(Nc1ccc(S(=O)(=O)N2CCc3ccccc32)cc1)c1ccc2c(c1)OCO2` gave mHtt clearance -10.6, M1 agonist -0.0252, WNV NS2B-NS3 inh 0.63, D1 allo mod 0.221 and M1 antag -0.00762.
COc1ccc(C2CC(=O)C(C=NCCN3CCNCC3)=C(O)C2)cc1OC (stereo not given) was read as M1 agonist -1.78, WNV NS2B-NS3 inh -0.28, D1 allo mod -0.355 and M1 antag -1.03.
`c1ccc2[nH]c(-c3ccnc4ccccc34)nc2c1` gave M1 agonist 2.4*, WNV NS2B-NS3 inh -0.62, D1 allo mod -2.09, M1 antag -0.987, M1 agonist conf -11.2 and M4 agonist ctr -34.1.
CC(C)(C)NC(=O)COC(=O)c1snc(C(=O)NC2CCCCC2)c1N was read as M1 agonist 4.94*, WNV NS2B-NS3 inh 0.27, D1 allo mod -2.64, M1 antag -0.961*, M1 agonist conf -19.6 and M4 agonist ctr inconclusive.
Nc1ncnc(Nc2cccc(C(F)(F)F)c2)n1 was read as mHtt clearance 9.6.
For C=CCN1C(=O)C(O)=C(C(C)=O)C1c1ccccc1F (stereo not given) the results were WNV NS2B-NS3 inh 2.76 and D1 allo mod 1.5.
For c1csc(Cn2c(-c3cccs3)nc3ccccc32)c1 the results were M1 agonist 0.0125, WNV NS2B-NS3 inh 0.23, D1 allo mod 2.99 and M1 antag 0.0983.
O=c1nc2n(c3sc4c(c13)CCC4)Cc1ccccc1-2 was read as M1 agonist -0.148, WNV NS2B-NS3 inh -0.24, D1 allo mod 0.813 and M1 antag -1.02.
Screening O=C(OCC(=O)N1CCN(C(=O)c2ccco2)CC1)c1ccccc1OCc1ccc(Cl)cc1 returned M1 agonist 4.46*, WNV NS2B-NS3 inh -1.41, D1 allo mod -1.78, M1 antag 0.0829, M1 agonist conf -17.8 and M4 agonist ctr inconclusive.
For O=C(CN(Cc1ccccc1Cl)C(=O)Cn1nnc(-c2cccs2)n1)NCC1CCCO1 (stereo not given) the results were M1 agonist 7.71*, WNV NS2B-NS3 inh 1.5, M1 antag -1.26, M1 agonist conf -11.7 and M4 agonist ctr -15.5.
For Cc1cccc(N2CCN(C(=O)C3CCN(S(=O)(=O)c4cccc5nsnc45)CC3)CC2C)c1 (stereo not given) the results were mHtt clearance 44.6, M1 agonist 16.1*, WNV NS2B-NS3 inh -0.85, D1 allo mod 0.069, M1 antag -2.04, M1 agonist conf -32.8* and M4 agonist ctr -87.7.
Screening C=CCn1c(=O)/c(=C/c2cc(OC)c(OC)c(OC)c2)s/c1=C(/C#N)c1nc2ccccc2n1C returned M1 agonist 76.8*, WNV NS2B-NS3 inh 1.15, D1 allo mod -0.0784, M1 antag -0.839, M1 agonist conf inconclusive and M4 agonist ctr 118.
CCOC(=O)c1c(NC(=O)CSc2nc3cccnc3n2C)sc(C(C)=O)c1C was read as M1 agonist 0.532, WNV NS2B-NS3 inh -0.69 and M1 antag -0.209.
Screening O=C(O)Cn1c(-c2cscn2)nc2ccccc21 returned M1 agonist -0.894, WNV NS2B-NS3 inh -0.73, D1 allo mod -0.121 and M1 antag 0.0682.
For COc1cccc(CNC(=O)C2CCN(S(=O)(=O)c3c(C)nn(C)c3C)CC2)c1 the results were mHtt clearance -111.3, M1 agonist 0.096, WNV NS2B-NS3 inh 0.4, D1 allo mod -0.0235 and M1 antag -0.432.
`CC1CN(S(=O)(=O)c2ccc(Cl)c(C(F)(F)F)c2)CC(C)O1` (stereo not given) gave mHtt clearance 8.3, M1 agonist 0.505, WNV NS2B-NS3 inh -1.74, D1 allo mod -0.5 and M1 antag -0.644.
For CCN1C(=O)c2ccc(-c3nc4ccccc4c(=O)o3)cc2C1=O the results were M1 agonist -0.39, WNV NS2B-NS3 inh 1.96, D1 allo mod -0.977 and M1 antag -0.000932.
`CCOc1ccc2nc(NC(=O)CS(=O)(=O)c3ccccc3)sc2c1` gave mHtt clearance -18.6, M1 agonist 2.21*, WNV NS2B-NS3 inh -0.94, D1 allo mod -0.128, M1 antag 0.318, M1 agonist conf -16.3 and M4 agonist ctr -38.4.
`Cc1cc(C)cc(OCC(=O)Nc2cccc(-c3nnc(-c4ccco4)o3)c2)c1` gave mHtt clearance -60.4, M1 agonist 4.54*, WNV NS2B-NS3 inh 0.38, D1 allo mod -3.35*, M1 antag -0.73, M1 agonist conf -30.3* and M4 agonist ctr -54.7.

Compound activity deposited in PubChem BioAssay by several laboratories.
